In PubChem BioAssay (NCATS) one finds Potency, outcome and activity change, negative = inhibition data, which are given here for 28 compounds.

Inconclusive results are not listed. Entries that show only a call come without a potency. Values without a mark were called inactive. The source made the active and inactive calls. Unless noted, the call rests on the fitted dose curve; in most records, active means well fitted curve in the direction sought with a large enough effect; inconclusive means small, poorly fitted or top-dose-only effect, or another doubt; inactive means no such curve, though single readings can be large; an effect the other way counts as inactive or inconclusive.

The target of experiment [1] is Calcium and integrin-binding protein 1 (Homo sapiens) (UniProt Q99828). Briefly: Primary qHTS for Identification of Calcium Integrin Binding Protein 1 (CIB1) Competitor (AID 1508620). Further: potency means the concentration at half of the fitted maximal effect.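 On activity change, negative = inhibition: GST tagged CIB1 binding a fluorescein labelled alphaIIb integrin peptide tracer; top concentration of the series differs between compounds.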 In outline:
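CIB1-GST (1 uM final) and compound incubated 15 min at room temperature before adding FITC-alphaIIb peptide tracer (100 nM final). Competition for binding read by fluorescence polarization (ex 480, em 540) after another 15 min at room temperature.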

The nature of experiment [2]: Primary qHTS for small molecule stabilizers of the endoplasmic reticulum resident proteome: Secreted ER Calcium Modulated Protein (SERCaMP) assay (AID 1508630). The text has this:
Assay Provider: Brandon K. Harvey Ph.D.
National Institute on Drug Abuse, National Institutes of Health, Baltimore, MD
Endoplasmic reticulum (ER) dysregulation is associated with human pathologies including neurodegenerative, cardiovascular, muscular, and diabetic conditions. Maintenance of ER calcium is critical for functions of the ER and its depletion can lead to loss of ER resident proteins, in a process termed exodosis. Therapeutic compounds capable of attenuating the redistribution of ER proteins under pathological conditions may slow or stop disease progression. To identify such compounds, we performed a quantitative high-throughput screen (qHTS) using the SERCaMP assay, which monitors secretion of ER resident proteins triggered by calcium depletion.
SERCaMP was initially developed as a reporter of ER calcium homeostasis using a Gaussia luciferase with a modified signal peptide and carboxy-terminus (GLuc-SERCaMP), modifications that confer secretion of the reporter in response to ER calcium depletion (Henderson et al., 2014). The assay was used to screen 9,501 compounds, including a collection of drugs approved by the FDA (US), EMA (EU), NHI (Japan), and HC (Canada) regulatory agencies (Huang et al., 2011). Since the SERCaMP reporter reflects the exodosis phenomenon (Trychta et al., 2018a), compounds identified in the screen have the potential to prevent exodosis by different mechanisms such as stabilizing ER calcium or augmenting ERS retrieval.
1. Henderson, M.J., Wires, E.S., Trychta, K.A., Richie, C.T., and Harvey, B.K. (2014). SERCaMP: a carboxy-terminal protein modification that enables monitoring of ER calcium homeostasis. Mol Biol Cell 25, 2828-2839.
2. Huang, R., Southall, N., Wang, Y., Yasgar, A., Shinn, P., Jadhav, A., Nguyen, D.T., and Austin, C.P. (2011). The NCGC pharmaceutical collection: a comprehensive resource of clinically approved drugs enabling repurposing and chemical genomics. Sci Transl Med 3, 80ps16.
3. Trychta, K.A., Back, S., Henderson, M.J., and Harvey, B.K. (2018a). KDEL Receptors Are Differentially Regulated to Maintain the ER Proteome under Calcium Deficiency. Cell Rep 25, 1829-1840 e1826.
SEQUENCE No. (1, 2, 3, etc.); […] (e.g., Cells, Incubation, Reagent, etc.); VALUE and DESCRIPTION.
1; Reagent; 5 uL; 1000 SH-SY5Y cells per wells
3; Compound; 23 nL; Control inhibitor / compound library
5; Reagent; 100 nM; Thapsigargin […]
8; Detection; Luminescence; ViewLux imaging system […]
7; Gaussia luciferase in the medium was measured by adding 1 ul of 0.5x coelenterazine (final concentration 0.07x) prepared in Gaussia Luciferase Glow Assay Buffer (Pierce), without addition of the Cell Lysis Buffer Reagent.
8; Luminescence was measured using a ViewLux […] CCD imaging system (Perkin Elmer) equipped with clear filters. […]

Experiment [3] can be described thus: Primary qHTS for inhibitors of nuclear receptor binding SET domain protein 2 (NSD2) in an isogenic RCH-ACV NSD2 p.E1099K mutant (9B) (AID 1645876). Further: nearly all actives have a fitted effect of over 70% in size. Further: potency means the concentration at half of the fitted maximal effect.
Experiment [4] deals with Cytochrome P450 2D6 (Homo sapiens) (UniProt P10635). Briefly: Cytochrome P450 family 2 subfamily D member 6 (CYP2D6) small molecule antagonists: luciferase biochemical (cell-free) qHTS assay (AID 1645840; active means well fitted curve in the direction sought with a large enough effect in the repeat runs; an effect the other way counts as inactive or inconclusive; further: nearly all actives have a fitted effect of over 55% in size; further: potency means the concentration at half of the fitted maximal effect; on activity change, negative = inhibition: series mostly up to about 57 µM). In outline:
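P450-Glo CYP2D6 system: proluciferin substrate converted by enzyme to luciferin, read by luminescence proportional to activity. Enzyme-substrate mix with compound 10 min at room temperature, then NADPH regeneration 1 h before detection reagent.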

The nature of experiment [5]: A High-Content qHTS Against Drug Library for the Identification of Small Molecules that Inhibit DYT1 Early Onset Primary Dystonia-Associated Cell Pathology (AID 1645839; calls by dose curve; further: potency means the concentration at half of the fitted maximal effect). In outline:
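High-content imaging quantified EGFP-TorsinA mislocalization in HEK293-derived cells inducibly expressing DYT1 mutant torsinA, after 48 h exposure to compound given together with tetracycline induction. Cell count served as a toxicity channel alongside %pathology.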

Experiment [6] has as its target Cytochrome P450 2C9 (Homo sapiens) (UniProt P11712). As to the kind of experiment: Cytochrome P450 family 2 subfamily C member 9 (CYP2C9) small molecule antagonists: luciferase biochemical (cell-free) qHTS assay (AID 1645842; active means well fitted curve in the direction sought with a large enough effect in the repeat runs; an effect the other way counts as inactive or inconclusive; further: nearly all actives have a fitted effect of over 55% in size; further: potency means the concentration at half of the fitted maximal effect; on activity change, negative = inhibition: series mostly up to about 57 µM). In outline: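 P450-Glo CYP2C9 system: proluciferin substrate with enzyme in mix containing 0.4% BSA, 10 min at room temperature, then NADPH regeneration solution added and incubated 1 h at 37C. Detection reagent stopped reaction; luminescence read after 20 min as RLU.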

Sequence of Cytochrome P450 2D6 (Homo sapiens) (P10635 whole entry, looked up): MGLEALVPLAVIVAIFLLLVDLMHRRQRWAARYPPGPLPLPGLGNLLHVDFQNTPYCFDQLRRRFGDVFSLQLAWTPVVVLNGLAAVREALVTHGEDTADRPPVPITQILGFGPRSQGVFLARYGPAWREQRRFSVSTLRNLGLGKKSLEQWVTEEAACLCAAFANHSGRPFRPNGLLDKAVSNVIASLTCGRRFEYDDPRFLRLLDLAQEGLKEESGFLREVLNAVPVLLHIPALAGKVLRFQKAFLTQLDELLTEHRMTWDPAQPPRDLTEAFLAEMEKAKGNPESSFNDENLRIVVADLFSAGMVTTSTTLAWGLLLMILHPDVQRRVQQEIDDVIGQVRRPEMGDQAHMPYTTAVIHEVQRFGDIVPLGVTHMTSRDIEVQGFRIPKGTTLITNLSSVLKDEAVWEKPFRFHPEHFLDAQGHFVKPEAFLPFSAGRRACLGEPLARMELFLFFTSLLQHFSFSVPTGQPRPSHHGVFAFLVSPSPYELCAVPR
Sequence of Calcium and integrin-binding protein 1 (Homo sapiens) (Q99828 whole entry, looked up): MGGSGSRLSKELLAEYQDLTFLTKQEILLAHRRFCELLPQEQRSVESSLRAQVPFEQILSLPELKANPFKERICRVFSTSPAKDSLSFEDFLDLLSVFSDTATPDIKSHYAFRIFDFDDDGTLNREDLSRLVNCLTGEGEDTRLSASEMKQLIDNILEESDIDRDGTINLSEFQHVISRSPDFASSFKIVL
Sequence of Cytochrome P450 2C9 (Homo sapiens) (P11712 whole entry, looked up): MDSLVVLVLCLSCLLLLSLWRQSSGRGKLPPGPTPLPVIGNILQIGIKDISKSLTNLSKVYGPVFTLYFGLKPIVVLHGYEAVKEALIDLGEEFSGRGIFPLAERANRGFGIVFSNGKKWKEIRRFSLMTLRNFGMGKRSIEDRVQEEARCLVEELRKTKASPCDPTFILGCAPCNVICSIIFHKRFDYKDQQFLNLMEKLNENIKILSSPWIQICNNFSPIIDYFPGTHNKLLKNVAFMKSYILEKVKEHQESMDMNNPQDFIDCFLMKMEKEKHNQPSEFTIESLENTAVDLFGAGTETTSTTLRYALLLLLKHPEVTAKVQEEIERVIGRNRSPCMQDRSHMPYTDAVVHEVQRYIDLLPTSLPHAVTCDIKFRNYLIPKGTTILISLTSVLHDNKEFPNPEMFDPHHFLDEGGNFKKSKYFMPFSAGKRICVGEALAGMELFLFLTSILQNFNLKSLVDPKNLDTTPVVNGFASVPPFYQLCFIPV

In the case of `COc1cc2oc(-c3ccc(O)cc3O)cc2c(OC)c1CC=C(C)C`, the Potency result in experiment [1] was “inactive”.

In the case of `C/C1=C\C[C@]2(C)C(=O)C(O)=C([C@H](C)CO)[C@H]2C/C=C(\C)[C@@H](O)CC/C(C)=C/CC1`, in experiment [1], the Potency result is “inactive”.

With `CC(=O)O[C@H]1C[C@@]2(C)[C@@H](CC[C@H]3[C@@]4(C)C=CC(=O)[C@@H](C)[C@@H]4[C@H](O)C(=O)[C@@]32C)/C1=C(/CCC=C(C)C)C(=O)O`, the Potency result in experiment [1] is “inactive”.

For `CC(=O)OC1C(O)CC2(C)C(CCC(C)C23Cc2c(O)cc(CO)c(C=O)c2O3)C1(C)C` (stereo unspecified), the Potency entry in experiment [1] was “inactive”.

For the compound `CC(=O)O[C@H]1C(=O)[C@@]2(C)[C@H]([C@H](OC(=O)c3ccccc3)[C@]3(O)C[C@H](OC(=O)[C@H](O)[C@@H](NC(=O)c4ccccc4)c4ccccc4)C(C)=C1C3(C)C)[C@]1(OC(C)=O)CO[C@@H]1C[C@@H]2O`, in experiment [1], the Potency result is “inactive”. Also, in experiment [2], the result was inactive. In experiment [3], the Potency is 0.0069 µM (active).

As for `COc1ccc(-c2nc(-c3ccc(-c4cccc(Cl)c4)o3)[nH]c2-c2ccc(OC)cc2)cc1`, the Potency entry in experiment [1] and in experiment [4] was “inactive” throughout.

In the case of `CCOC(=O)c1sc(NC(=O)[C@H](C(C)C)n2c(=O)[nH]c3ccccc3c2=O)nc1C`, the Potency entry in experiment [1] was “inactive”.

On to `CCC(C(=O)O)c1ccc(N2Cc3ccccc3C2=O)cc1` (stereo unspecified), for which the Potency entry in experiment [1], in experiment [5], in experiment [6] and in experiment [3] was “inactive” throughout. Moreover, the outcome in experiment [2] was inactive.

Regarding `C=CC(C)(C)c1[nH]c2cc3c(cc2c1CC1NC(=O)C2=CCCN2C1=O)C=CC(C)(C)O3` (stereo unspecified), in experiment [1], the Potency result is “inactive”.

`CC(C)=CCCC1(C)C=Cc2c(c(C)cc3c2[nH]c2ccccc23)O1` (stereo unspecified): the Potency entry in experiment [1] was “inactive”. Also, the result in experiment [2] was inactive.

On to `CCc1cccc(CC)c1NC(=O)c1nn(C)c2c1CCc1cnc(Nc3ccc(C(=O)NC4CCN(C)CC4)cc3OC(F)(F)F)nc1-2`, for which the Potency entry in experiment [1] was “inactive”. Besides, the Potency in experiment [4] was 9.28 µM (active).

In the case of `CCc1ccc(Cc2ccc3c(c2)[C@]2(OC3)O[C@H](CO)[C@@H](O)[C@H](O)[C@H]2O)cc1`, the Potency result in experiment [1] was “inactive”.

Consider `Cc1ccc(S(=O)(=O)Nc2ccccc2N2CCCCC2)s1`, for which the Potency result in experiment [1] and in experiment [4] was “inactive” each time.

Take `Nc1ccccc1N`: the Potency in experiment [1] is 100 µM (active); in experiment [5] it was 35.5 µM (active); in experiment [4], 14.6 µM (active); in experiment [6], 35.6 µM (active).

In the case of `COC(=O)N[C@H](C(=O)N1[C@@H]2CC[C@@H](C2)[C@H]1c1nc2ccc(-c3ccc4c(c3)C(F)(F)c3cc(-c5cnc([C@@H]6CCC7(CC7)N6C(=O)[C@@H](NC(=O)OC)C(C)C)[nH]5)ccc3-4)cc2[nH]1)C(C)C`, in experiment [1], the Potency entry was “inactive”.

Take `C=C1C(=O)O[C@@H]2C[C@H](C)[C@@]3(O)C=C(C(C)=O)[C@]4(CC3C[C@H]12)C(=O)O[C@H]1C[C@@H](C)C(CCC(C)=O)=CC[C@H]14` (stereo partly specified): the Potency result in experiment [1] was “inactive”.

Consider `O=C(O)c1ccccc1NCCc1ccccc1`, for which the Potency entry in experiment [1], in experiment [5] and in experiment [3] was “inactive” in each case. In experiment [2], the result was inactive. The Potency in experiment [4] was 11 µM (active).

For `C=C(C(=O)O)[C@@H]1CC[C@@]2(C)CC[C@H](O)[C@@]2(C(C)=O)C1`, in experiment [1], the Potency entry is “inactive”.

For the compound `C[C@@H]1O[C@@H](O[C@H]2[C@H](OC(=O)[C@]34CCC(C)(C)C[C@H]3C3=CCC5[C@@]6(C)C[C@H](O)[C@H](O[C@@H]7O[C@H](CO)[C@@H](O[C@H]8OC[C@](O)(CO)[C@H]8O)[C@H](O)[C@H]7O)[C@@](C)(CO)C6[C@H](O)C[C@@]5(C)[C@]3(C)C[C@H]4O)OC[C@H](O)[C@@H]2O)[C@H](O)[C@H](O)[C@H]1O[C@@H]1OC[C@@H](O)[C@H](O[C@@H]2OC[C@](O)(CO)[C@H]2O)[C@H]1O` (stereo partly specified), in experiment [1], the activity change, negative = inhibition is -2.92% [at 12.4 µM].

In the case of `O=C1CCC(c2ccccc2)(C2CCN(Cc3ccc(I)cc3)CC2)C(=O)N1` (stereo unspecified), in experiment [1], the Potency entry is “inactive”. Besides, the Potency in experiment [4] was 13.5 µM (active).

Consider `O=C(O)c1c(O)c(-c2ccccc2)nc2ccccc12`, for which the Potency result in experiment [1], in experiment [5], in experiment [4] and in experiment [3] was “inactive” each time.

For `COc1ccc2c(OC)c3ccoc3nc2c1OC`, in experiment [1], the Potency entry was “inactive”.

As to `N#Cc1cnc2cnc(NCc3cccnc3)cc2c1Nc1ccc(F)c(Cl)c1`, the Potency entry in experiment [1] is “inactive”. In experiment [4], the Potency was 0.756 µM (active).

For `COC(=O)C1=CO[C@@H](O)C2C(CO)=CCC12` (stereo partly specified), the Potency entry in experiment [1] is “inactive”.

As for `CC(C)N(CCCCOCC(=O)NS(C)(=O)=O)c1cnc(-c2ccccc2)c(-c2ccccc2)n1`, the Potency result in experiment [1] was “inactive”.

Turning to `CC(=O)OC1/C(C)=C/C(=O)C(OC(C)=O)C(C)(C)/C=C/C(C)C(=O)C2(OC(C)=O)CC(C)C(OC(=O)c3ccccc3)C12` (stereo unspecified), the Potency result in experiment [1] was “inactive”.

Consider `COc1cc2ncnc(Nc3ccc(O)cc3)c2cc1OC`, for which the Potency result in experiment [1] and in experiment [4] was “inactive” each time.

`CC(CCC1(O)OC2CC3C4CCC5CC(O[C@@H]6O[C@H](CO)[C@@H](O)[C@H](O)[C@H]6O[C@@H]6O[C@@H](C)[C@H](O)[C@@H](O)[C@H]6O)C(O)CC5(C)C4CCC3(C)C2C1C)CO[C@@H]1O[C@H](CO)[C@@H](O)[C@H](O)[C@H]1O` (stereo partly specified): in experiment [1], the Potency result was “inactive”.
